# Compound activity as filed in PubChem.
# GLP-1R agonist: qHTS of GLP-1 Receptor Agonists | Glucagon-like peptide 1 receptor (Homo sapiens), P43220 | HEK293 GLP-1R CRE-luciferase, luminescence, 4-6 h; cells express a hypersensitive GLP-1R form | Potency, µM (doses to about 45.6 µM), most hits filed as activators | 0.007% of 380,000 active | AID 624172, 2012
# HEK293 tox: qHTS of GLP-1 Receptor Inverse Agonists: Cytotox Screen | HEK293 cAMP-luciferase reporter cells, luminescence, 24 h | Potency, µM (titrated, usually from 38.3 µM), hits mostly inhibitors | 0.13% of 410,000 active | AID 624418, 2012;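 note: loss of luciferase light is scored as toxicity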
#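 1536-well qHTS counterscreen of the MLSMR; 200 cells/uL, 12 h pre-incubation, 23 nL cpd, 24 h at 37 deg C 5% CO2, luciferase detection reagent, 12 min RT, luminescence. Inhibition = undesired.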
# KAT2A inh: qHTS Assay for Inhibitors of GCN5L2. Histone acetyltransferase KAT2A (Homo sapiens), Q92830. GCN5L2 HAT assay, ThioGlo1 CoA-SH fluorescence. Potency, µM (doses to about 58.9 µM), hits mostly inhibitors. 0.21% of 390,000 active
#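 GCN5L2 (20nM final) in 50mM HEPES, 0.1mM EDTA pH 7.5, 0.01% Tween-20 was preincubated 15 min at room temperature with compound, then given ThioGlo1 (50uM), H3(1-25) peptide (75uM) and acetyl-CoA (70uM); CoA-thiol fluorescence (Ex340/Em540) was read at 0 and 20 min.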
# GLP-1R inv ag: qHTS of GLP-1 Receptor Inverse Agonists (Inhibition Mode); HEK293 GLP-1R CRE-luciferase, luminescence, 24 h; GLP-1R form is constitutively active; Potency, µM (titrated, usually from 38.3 µM), most hits filed as inhibitors; 1.6% of 410,000 active; note: nearly all actives have a fitted effect of over 55% in size
#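 Stable HEK293 clone (constitutively active GLP-1R + cAMP-response luciferase); 200 cells/uL plated, 12 h pre-culture, compound 24 hr, 37 deg C/5% CO2; detection reagent 12 min RT; luminescence.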
# PTHR1 ag: qHTS for PTHR1 Agonists: Primary Screen; Potency, µM (series often up to 115 µM), usual class: activators; 0.075% of 410,000 active; Parathyroid hormone/parathyroid hormone-related peptide receptor (Homo sapiens), Q03431; HEK293 GP2 PTHR1 cells, GloSensor cAMP luminescence, 1 h; note: nearly all actives have a fitted effect of over 55% in size
# Target sequence (Q03431 whole entry, looked up): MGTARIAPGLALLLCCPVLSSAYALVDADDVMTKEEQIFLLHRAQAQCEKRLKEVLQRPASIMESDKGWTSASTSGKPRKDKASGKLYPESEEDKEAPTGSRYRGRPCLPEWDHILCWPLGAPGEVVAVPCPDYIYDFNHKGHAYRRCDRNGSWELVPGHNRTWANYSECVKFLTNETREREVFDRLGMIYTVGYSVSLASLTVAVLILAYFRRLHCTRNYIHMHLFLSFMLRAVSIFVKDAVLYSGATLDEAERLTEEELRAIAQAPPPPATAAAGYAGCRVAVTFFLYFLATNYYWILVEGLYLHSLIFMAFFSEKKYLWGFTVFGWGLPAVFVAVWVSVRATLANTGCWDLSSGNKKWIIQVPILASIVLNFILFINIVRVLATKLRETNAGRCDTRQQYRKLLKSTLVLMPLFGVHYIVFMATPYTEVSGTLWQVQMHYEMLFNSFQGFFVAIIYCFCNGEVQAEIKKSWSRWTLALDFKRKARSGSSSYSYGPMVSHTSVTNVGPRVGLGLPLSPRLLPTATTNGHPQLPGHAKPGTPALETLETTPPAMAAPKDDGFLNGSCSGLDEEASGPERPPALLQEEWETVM
#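 HEK-293-derived GP2 cells expressing PTHR1 and a GloSensor cAMP reporter, 3,000/well, plated overnight, given luciferin plus IBMX (each 0.5 mM as added) for 1 h at 37 °C, then compound for 1 h at 37 °C. Luminescence was read after 15 min at room temperature.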
# RGS4 inhibitor: Inhibitors of Regulator of G Protein Signaling (RGS) 4: qHTS; Regulator of G-protein signaling 4 (Homo sapiens), P49798; Transcreener GDP fluorescence polarization, RGS4-accelerated GTP hydrolysis; Potency, µM (top dose mostly 114 µM), hits mostly inhibitors; AID 504845, 2011; 0.039% of 390,000 active; note: nearly all actives have a fitted effect of over 75% in size
#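 MLSMR compounds (23 nl, pin-transferred) preincubated 10 min at room temperature with a 500nM (2x) first reagent, then RGS4 at 900nM (2x) plus Transcreener GDP mix added; fluorescence polarization (620/688 nm) read before and after 90 min at 30 °C.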
# A number is an active result; n = inactive; u = inconclusive; x = no result shown; [ ] = remark or other dose. The list is not random: actives were taken first. Their share in the collection is about 1.8%. Calls come from the whole dose curve; as a rule, active = well fitted curve in the direction sought with a large enough effect; inconclusive = small, poorly fitted or top-dose-only effect, or another doubt; inactive = no such curve, though single readings can be large; an effect the other way counts as inactive or inconclusive.
SMILES,GLP-1R agonist,HEK293 tox,KAT2A inh,GLP-1R inv ag,PTHR1 ag,RGS4 inhibitor
O=C(CCCN1C(=O)/C(=C\c2ccccc2)SC1=S)Nc1ccc(O)cc1,n,10µM,n,u,n,n
Cc1ccc(C(=O)NCC(c2ccco2)N2CCc3ccccc3C2)cc1C (stereo not given),n,n,n,11.2µM,n,n
CCN(CC)CCCNC(=O)c1cc(-c2ccc(O)cc2)on1,n,n,n,n,n,n
COc1ccc(C(CNC(=O)COc2ccc(Br)cc2F)N2CCCC2)cc1 (stereo not given),n,n,n,13µM,n,n
N#CC1(c2ccccc2)CCN(S(=O)(=O)c2ccc(OC(F)(F)F)cc2)CC1,n,n,n,10µM,n,n
Cc1ccc(COn2c(-c3ccc(Cl)cc3Cl)nc3ncccc32)cc1,n,n,n,10µM,n,n
CC(C)(C)NC(=O)C(c1cccc2ccccc12)n1c(=O)c(-c2cc3ccccc3[nH]2)nc2ccccc21 (stereo not given),x,n,x,6.3µM,n,x
COc1ccc(C(=O)N2CCC(C)(C(=O)NS(=O)(=O)C3CC3)C2)c(OC)c1 (stereo not given),n,n,x,n,n,x
COc1ccccc1N1CCN(C(=O)COc2ccc(S(=O)(=O)NC(C)(C)C)cc2)CC1,x,x,n,x,x,x
NCC1O[C@@H](OC2C(N)CC(N)C(O)C2O[C@@H]2OC(CO)C(O)C2O)C(N)C(O)C1O (stereo not given in full),x,x,n,x,x,x
CCOC(=O)c1sc(NC(=S)NC(=O)c2ccccc2)c(C(=O)OCC)c1C,n,n,n,n,n,n
CCc1ccc(C(=O)c2cn(CC(=O)NCc3ccc(C)cc3)c3nc(C)ccc3c2=O)cc1,x,n,n,n,n,n
COc1cccc(NC(=S)Nc2ccc(O)cc2)c1,n,n,n,n,n,n
Cc1onc(-c2c(F)cccc2Cl)c1C(=O)OCC(=O)NC(=O)NCC(C)C,n,n,n,12.6µM,n,n
O=C(O)CC(C(=O)O)N1C(=O)/C(=C/C=C/c2ccco2)SC1=S (stereo not given),n,n,n,n,n,u
[N-]=[N+]=Nc1ccc(C(=O)CSC[C@H](NC(=O)CC[C@H](N)C(=O)O)C(=O)NCC(=O)O)cc1,x,x,7.9µM,x,x,3.4µM
O=C(NC1CCCC1)c1ccc2c(c1)N(Cc1ccccc1F)C(=O)c1ccccc1S2,x,n,n,u,n,n
COc1ccccc1NC(=O)CCNC(=O)c1ccc(C)cc1,n,n,n,n,n,n
O=C(Oc1ccccc1Cl)c1ccccc1,n,n,x,n,n,n
O=C(Oc1cccccc1=O)c1ccccc1,n,u,n,10µM,n,n
